Common to all, as to test: NCI-60 one-dose screen, 48 h (100 = growth as untreated, 0 = no growth, -100 = all killed)
Details in all cases: 10 µM unless noted

The subject of assay [1] is SK-MEL-2 melanoma.
Assay [2] relates to EKVX NSCLC.
Assay [3] relates to SN12C renal.
Assay [4] has as its system TK-10 renal.
The subject of assay [5] is ACHN renal.
The subject of assay [6] is CAKI-1 renal.
For assay [7], the system named is A498 renal.
Assay [8] concerns CCRF-CEM leukemia.
For assay [9], the system named is MOLT-4 leukemia.
The test system of assay [10] is SR leukemia.
Assay [11] relates to RPMI-8226 leukemia.
For assay [12], the system named is OVCAR-8 ovarian.
For assay [13], the system named is OVCAR-5 ovarian.
Assay [14] concerns OVCAR-4 ovarian.
Assay [15] concerns SK-OV-3 ovarian.
The subject of assay [16] is IGROV1 ovarian.
Assay [17] relates to OVCAR-3 ovarian.
For assay [18], the system named is HS 578T breast.
The test system of assay [19] is NCI/ADR-RES ovarian.

About 83,000 compounds went through this panel and 20% of them were active in at least one assay; those are over-represented in the sample as a whole.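 Compound tested at a single concentration for 48 hours in 96-well plates; a percent growth value below 10 was scored as active.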 Values without a mark were called inactive. Activity calls are given as the source filed them.

Consider `COc1ccc(-c2ccc(-c3ccc(C(=N)N)nc3)s2)cc1`, for which the growth in [1] is 88.3%; in [2] it was 38.8%; in assay [3] it was -78.9% (active); in [4], -65.8% (active); in [5], -100% (active); in [6] it was -92.3% (active). The growth was 94.3% in [7]; -43.4% (active) in [8]; -53.7% (active) in [9]; 0.29% (active) in assay [10]; -41.1% (active) in [11]; -17.4% (active) in assay [12]. In addition, the growth was -73.1% (active) in assay [13]; -79.7% (active) in assay [14]; 89.2% in assay [15]; -84.3% (active) in assay [16]; -87.1% (active) in assay [17]; -47.5% (active) in assay [18]. Also, the growth in [19] is 25.5%.
Consider `CN1/C(=C/C=C/c2n(Cc3ccc4ccccc4c3)c(Cl)c(Cl)[n+]2Cc2ccc3ccccc3c2)Oc2ccccc21`, for which the growth in assay [1] was -87.9% (active); in assay [2], -91.7% (active); in [3] it was -92.9% (active); in [4], -90.5% (active); in assay [5] it was -96.6% (active); in assay [6] it was -94.1% (active). Besides, the growth is -77.9% (active) in assay [7]; -52.7% (active) in assay [8]; 91.1% in [9]; 95.3% in assay [10]; -53.1% (active) in [11]; -86.1% (active) in assay [12]. Moreover, the growth in [13] is -83.1% (active); in assay [14], -70.7% (active); in [15], -57.2% (active); in assay [16], -80.4% (active); in [17] it was -83.8% (active); in assay [18] it was -44.4% (active). For the same compound, the growth in assay [19] was 33.4%.
For the compound `CCN1C(=O)N(CC)C2C1NC(=S)N2/N=C/C=C/c1cccs1` (stereo unspecified), the growth was 64.1% in assay [1]; 55.1% in [2]; 30.2% in assay [3]; 70.3% in assay [4]; 42.4% in assay [5]; 36.5% in [6]. Further, the growth in assay [7] is 18.4%; in assay [8], 12.1%; in [9] it was 20.4%; in assay [10], 17.8%; in assay [11], 25.4%; in assay [12], 17.2%. The growth in [13] was 33%; in assay [14], 57.3%; in [15] it was 43.7%; in assay [16], 24.5%; in assay [17] it was 2.01% (active); in assay [18], 16.5%. Further, in assay [19], the growth was 4.47% (active).
`CCN1C(=O)N(CC)C2C1NN=c1s/c(=C\c3ccc([N+](=O)[O-])cc3)c(=O)n12` (stereo unspecified): the growth in assay [1] was 70.4%; in assay [2] it was 52.3%; in assay [3], 29.6%; in assay [4] it was 69.1%; in [5] it was 41.9%; in assay [6], 37.1%. In addition, the growth in [7] was 18.6%; in [8], 11.2%; in [9], 15.8%; in assay [10] it was 19.9%; in [11], 24.3%; in assay [12] it was 15.3%. In addition, the growth was 35% in assay [13]; 47.7% in [14]; 42.8% in assay [15]; 22.6% in assay [16]; 7.68% (active) in [17]; 17.1% in assay [18]. Further, the growth in assay [19] was 9.89% (active).
Regarding `COc1ccc(S(=O)(=O)NC2c3ccccc3CC2O)cc1OC` (stereo unspecified), the growth in assay [1] was 104%; in assay [2], 103%; in [3], 96.1%; in assay [4] it was 112%; in assay [5] it was 105%; in assay [6], 102%. Moreover, the growth in [7] is 92.7%; in [8], 101%; in assay [9], 103%; in assay [10] it was 100%; in [11] it was 104%; in assay [12], 107%. The growth in assay [13] is 104%; in [14], 117%; in assay [15], 115%; in [16], 106%; in assay [17], 112%; in assay [18], 98.8%. For the same compound, in [19], the growth is 105%.
Take `Nc1ncc(-c2ccc3ncnc(N4CCc5cc(F)c(Cl)cc54)c3c2)cc1C=O`: the growth is 8.65% (active) in assay [1]; 4.02% (active) in [2]; 12.9% in [3]; -6.72% (active) in [4]; 7.1% (active) in assay [5]; -0.981% (active) in [6]. Moreover, the growth in [7] is -62.8% (active); in assay [8], 18.4%; in assay [9], 2.46% (active); in [10], 18.7%; in assay [11], -4.54% (active); in [12] it was 31.4%. The growth in assay [13] was 9.67% (active); in [14], 34.5%; in assay [15], -3.8% (active); in assay [16] it was -35.9% (active); in assay [17] it was 0.575% (active); in assay [18], -18.9% (active). In addition, in [19], the growth is 28.6%.
Consider `C=C1C(=O)O[C@H]2[C@H]1CC/C(COC(=O)NCc1ccc(Cn3c(=O)sn(CCCC)c3=O)cc1)=C\CC[C@@]1(C)O[C@@H]21`, for which the growth was 81.5% in assay [1]; 91.1% in assay [2]; 49.5% in assay [3]; 14.7% in assay [4]; 15.2% in assay [5]; 40.6% in assay [6]. Further, the growth in assay [7] is 100%; in assay [8] it was -22.4% (active); in [9] it was 1.1% (active); in [10], 17.2%; in [11], -15.8% (active); in assay [12] it was 65.4%. The growth was 71.9% in assay [13]; 29.2% in [14]; 36.4% in assay [16]; -28.6% (active) in [17]; 78.2% in [18]; 103% in assay [19].
On to `CCCC1Cc2cc(-n3nc(C)c4c3CC(C)(C)CC4=O)cc(NC3CCC(O)CC3)c2C(=O)N1` (stereo unspecified), for which the growth in assay [1] was 48.7%; in assay [2], 62.8%; in assay [3], 38%; in assay [4], 38.2%; in assay [5] it was 29.3%; in assay [6], 30.4%. Further, the growth was 37.6% in assay [7]; 35% in [8]; 16.8% in [9]; 29.5% in [10]; 51% in assay [11]; 40.3% in assay [12]. The growth in assay [13] was 58.8%; in assay [14], 62.5%; in assay [15] it was 17.1%; in assay [16] it was 24.7%; in [17], 52.6%; in assay [18], 59.1%. Further, the growth in assay [19] is 47%.

For the origin of these results see PubChem BioAssay (NCI).
